# Results from the supplement of paper PMC10338343.
# ± gives the standard deviation.
# Assays:
# [1] = tested on: MILI (PIWIL2) piRISC loaded with L1MC piRNA (26 nt); assay: pre-steady-state target cleavage rate (min^-1); guide: L1MC piRNA 5'p-UAACUAAAUACUAUGCAAGCUGUAGG; higher = faster piRNA-guided slicing of the target;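 note: 1 nM active piRISC with 0.1 nM target library at 33 °C single turnover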
# Summary of the method: (§1)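 For Cleave-'n-Seq, a transcribed, DNA-blocked target RNA library […] met 1 nM active affinity-purified piRISC with one synthetic guide at 33 °C for 0–8 or 0–960 min in HEPES–potassium acetate buffer, with or without 500 nM GTSF1 partner protein. Uncleaved targets were sequenced and normalised to depth and weakly complementary targets, with three trials pooled and k3 capped at 0.0001 min^-1. A burst-and-steady-state fit supplied the pre-steady-state cleavage rate.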
# [2] = tested on: EfPiwi piRISC loaded with L1MC piRNA (26 nt); assay: pre-steady-state target cleavage rate (min^-1); auxiliary factor: none (no Gtsf1); guide: L1MC piRNA 5'p-UAACUAAAUACUAUGCAAGCUGUAGG; higher = faster piRNA-guided slicing of the target
# Summary of the method: as §1
# [3] = tested on: EfPiwi piRISC loaded with L1MC piRNA (26 nt); assay: pre-steady-state target cleavage rate (min^-1); auxiliary factor: 500 nM Ephydatia muelleri Gtsf1; guide: L1MC piRNA 5'p-UAACUAAAUACUAUGCAAGCUGUAGG; MIWI and MILI are mouse PIWI proteins and EfPiwi is from a freshwater sponge; tags in brackets are library labels; higher = faster piRNA-guided slicing of the target
# Summary of the method: as §1
# [4] = auxiliary factor: 500 nM mouse GTSF1
# [5] = auxiliary factor: none (no GTSF1)
sequence,measurement,setting,value
UCCUGGUACAGCUUGGUUAGUAUUUAGAAA,pre-steady-state target cleavage rate,[1]; [4],0.043 ± 0.016
same,pre-steady-state target cleavage rate,[2],< 0.0001
UCCUGGAUGUCGAAGCAUAGUUAAAUCAAA [g10:g16:cont:t1A],pre-steady-state target cleavage rate,[1]; [5],< 0.0001
same,pre-steady-state target cleavage rate,[2],< 0.0001
UCCUGGAUGUCGAAGCAUAGUAUUUGUUA,pre-steady-state target cleavage rate,[1]; [5],< 0.0001
same,pre-steady-state target cleavage rate,[2],< 0.0001
UCCUGGAUGUCGAAGCAUAGUAUUUAGUGA,pre-steady-state target cleavage rate,[1]; [4],0.0495 ± 0.015
same,pre-steady-state target cleavage rate,[1]; [5],0.00324 ± 0.0026
same,pre-steady-state target cleavage rate,[2],< 0.0001
UCCUGGAUGUCGAUGCAUAGUAUUUACAAA,pre-steady-state target cleavage rate,[1]; [4],0.0066 ± 0.0042
same,pre-steady-state target cleavage rate,[2],< 0.0001
UCCUCCUACAGCUUGGAUACUAUUUAGUUA,pre-steady-state target cleavage rate,[1]; [4],0.0539 ± 0.0095
same,pre-steady-state target cleavage rate,[2],0.00497 ± 0.0037
same,pre-steady-state target cleavage rate,[3],0.0118 ± 0.0031
UCCUGGUACAGCUUGCAUAGUAUUUAAGUUA,pre-steady-state target cleavage rate,[1]; [4],0.22 ± 0.041
same,pre-steady-state target cleavage rate,[1]; [5],0.0123 ± 0.0043
same,pre-steady-state target cleavage rate,[2],0.00555 ± 0.0052
UCCUGCUACAGCUUGCAUAGUAUUAUGAAA,pre-steady-state target cleavage rate,[1]; [4],0.0843 ± 0.025
same,pre-steady-state target cleavage rate,[2],< 0.0001
same,pre-steady-state target cleavage rate,[3],0.00355 ± 0.0023
UCCUGGAUGAGCUUGCAUAGUACUUUAGUUA,pre-steady-state target cleavage rate,[1]; [4],0.0613 ± 0.0089
same,pre-steady-state target cleavage rate,[1]; [5],0.00632 ± 0.0026
same,pre-steady-state target cleavage rate,[2],0.00423 ± 0.0036
UCCUGGAUGUCCUUGCAAAGUAAUUAGUUA,pre-steady-state target cleavage rate,[1]; [4],0.018 ± 0.0064
same,pre-steady-state target cleavage rate,[1]; [5],0.00522 ± 0.0014
same,pre-steady-state target cleavage rate,[2],< 0.0001
UCCUGCAUGAGCUUGCAUAGUAUUUAGAAA,pre-steady-state target cleavage rate,[1]; [4],0.157 ± 0.028
same,pre-steady-state target cleavage rate,[2],< 0.0001
same,pre-steady-state target cleavage rate,[3],0.00569 ± 0.0021
UCCUGGAUCAGGUUGCAUAGUAUUUUCAAA,pre-steady-state target cleavage rate,[1]; [4],0.07 ± 0.023
same,pre-steady-state target cleavage rate,[2],< 0.0001
UCCUGGAUGUCGUUGCAUAGUAUAAUGUUA,pre-steady-state target cleavage rate,[1]; [4],0.0201 ± 0.011
same,pre-steady-state target cleavage rate,[2],< 0.0001
UCCUGGAACAGCUUGCAUAGUAUUAACAAA,pre-steady-state target cleavage rate,[1]; [4],0.104 ± 0.029
same,pre-steady-state target cleavage rate,[2],< 0.0001
UCCUGGAUCAGCAACCAUAGUAUUUUCAAA,pre-steady-state target cleavage rate,[1]; [5],< 0.0001
same,pre-steady-state target cleavage rate,[2],< 0.0001
UCCUGCUACAGGUUGCAUAGUAUUUACAAA,pre-steady-state target cleavage rate,[1]; [4],0.0112 ± 0.0054
same,pre-steady-state target cleavage rate,[2],< 0.0001
same,pre-steady-state target cleavage rate,[3],0.00244 ± 0.0017
UCCUGGAUGAGCUUGCAUAGUCUUUAGUUA,pre-steady-state target cleavage rate,[1]; [4],0.0764 ± 0.012
same,pre-steady-state target cleavage rate,[1]; [5],0.00627 ± 0.0022
same,pre-steady-state target cleavage rate,[2],0.0128 ± 0.0056
same,pre-steady-state target cleavage rate,[3],0.0107 ± 0.0033
UCCUGCUACACCUUGCAUAGUAUUUAGAAA,pre-steady-state target cleavage rate,[1]; [4],0.169 ± 0.036
UCCUGGAUCACGAUGCAUAGUAUUUUCAAA,pre-steady-state target cleavage rate,[1]; [4],0.0499 ± 0.012
UCCUGGAUGUCGUUGCAUAGUAUUUAGGUUA,pre-steady-state target cleavage rate,[1]; [4],0.152 ± 0.033
UCCUGGAUGUCGAACCAUAGUAUUAAGUAA,pre-steady-state target cleavage rate,[1]; [5],< 0.0001
UCCUGGAUGACGUUGCAUAGUAUUUACAAA,pre-steady-state target cleavage rate,[1]; [4],0.0104 ± 0.0057
UCCUGGAUGUCGAUGCAUAGUAUUAUGUUA,pre-steady-state target cleavage rate,[1]; [4],0.0412 ± 0.011
UCCUCCUACAGCUUGCUAAGUAUUUUCAAA,pre-steady-state target cleavage rate,[1]; [4],0.0625 ± 0.017
UCCUGGAUGUGCUUGGAUACUAUUUAGUUA,pre-steady-state target cleavage rate,[1]; [4],0.0156 ± 0.0061
UCCUCCUACAGCUUGCAUAGUUAUUUCAAA,pre-steady-state target cleavage rate,[1]; [4],0.0507 ± 0.016
UCCUGGAUGUCGAAGCAUUGUAUAUAGUUA,pre-steady-state target cleavage rate,[1]; [5],< 0.0001
UCCUGGAUGUCCUUGCAUAGUUUUUACUUA,pre-steady-state target cleavage rate,[1]; [4],0.00658 ± 0.0044
UCCUGGAUGACCUUGCAUAGUAUUUAGAAA,pre-steady-state target cleavage rate,[1]; [4],0.133 ± 0.038
UCCUGGAUGAGCUUGGAUACUAUUUAGUUA,pre-steady-state target cleavage rate,[1]; [4],0.00767 ± 0.0035
UCCUGCUACAGCUUGCAUAGAUUUUUCAAA,pre-steady-state target cleavage rate,[1]; [4],0.0091 ± 0.0044
UCCUGGAUCUGCUUGCAUAGUAUUUUCAAA,pre-steady-state target cleavage rate,[1]; [4],0.0366 ± 0.0094
UCCUGGAUCAGCUUGCAUAGCUAUUUAGUUA,pre-steady-state target cleavage rate,[1]; [4],0.00402 ± 0.004
UCCUGGAUGUCCUUGUCAUAGUAUUUAGUUA,pre-steady-state target cleavage rate,[1]; [4],0.0189 ± 0.009
UCCUGGUACAGCUUGCAUAGUAUUUAUUA,pre-steady-state target cleavage rate,[1]; [4],0.042 ± 0.016
UCCUGGUACAGCUUGCAUAGUAUUUACUUA,pre-steady-state target cleavage rate,[1]; [4],0.103 ± 0.025
UCCUCCUACAGCUACGAUAGUAUUUAGAAA,pre-steady-state target cleavage rate,[1]; [4],0.13 ± 0.029
UCCUGGAUCAGCAACCAUAGUAUUUAGUAA,pre-steady-state target cleavage rate,[1]; [4],0.0962 ± 0.012
UCCUGGAUCACCUUGCAUAGUAUUUACAAA,pre-steady-state target cleavage rate,[1]; [4],0.131 ± 0.031
UCCUGGAUGUCCUACGAUAGUAUUUAGUUA,pre-steady-state target cleavage rate,[1]; [4],0.007 ± 0.004
UCCUGGAUCAGCUUGCAUAGUAUUUUCUAA,pre-steady-state target cleavage rate,[1]; [4],0.0634 ± 0.017
UCCUCGUACAGCUUGCAUAGUAUUUACUUA,pre-steady-state target cleavage rate,[1]; [4],0.0971 ± 0.015
UCCUGGUACACCUUGCAUAGUAUUUUCAAA,pre-steady-state target cleavage rate,[1]; [4],0.0291 ± 0.016
UCCUGCUACAGCUUGGUAAGUAUUUAGUAA,pre-steady-state target cleavage rate,[1]; [4],0.207 ± 0.039
UCCUGCUACAGCUUCCAUAGUAUUUUGUUA,pre-steady-state target cleavage rate,[1]; [4],0.00554 ± 0.0042
UCCUGCUACAGCUUGCAUAGUAUUAUCAAA,pre-steady-state target cleavage rate,[1]; [4],0.0862 ± 0.026
UCCUGGAUGUCGAACGUAUCUAAUUAGUUA,pre-steady-state target cleavage rate,[1]; [5],< 0.0001
UCCUGCUACAGCUUGGUUAGUAUUUAGAAA,pre-steady-state target cleavage rate,[1]; [4],0.018 ± 0.007
UCCUCCUACUCGUUGCAUAGUAUUUUCAAA,pre-steady-state target cleavage rate,[1]; [4],0.0494 ± 0.013
UCCUGGAUGUGCUUGCUUAGUAUUUAGAAA,pre-steady-state target cleavage rate,[1]; [4],0.0749 ± 0.017
UCCUCCUACAGCUUCCAUAGUUUUUAGUUA,pre-steady-state target cleavage rate,[1]; [4],0.0195 ± 0.0081
UCCUGGAUGAGCUACCAUAGUAUUUAGAAA,pre-steady-state target cleavage rate,[1]; [4],0.00557 ± 0.0043
UCCUGGAUGUCCUUGCAUAGUAUUUAGCUUA,pre-steady-state target cleavage rate,[1]; [4],0.0698 ± 0.014
UCCUGGAUGUCGUUGCAUAGUGAUUUAGUUA,pre-steady-state target cleavage rate,[1]; [5],0.0042 ± 0.0032
UCCUGGAUGAGCUUGCAUAGAUAUUACAAA,pre-steady-state target cleavage rate,[1]; [5],< 0.0001
UCCUGGAUGUCGAUGCAUAGUAUUUAAUUA,pre-steady-state target cleavage rate,[1]; [4],0.0256 ± 0.0092
UCCUGCUACACCUUGCAUAGAAUUUAGUUA,pre-steady-state target cleavage rate,[1]; [4],0.0952 ± 0.037
UCCUGGAUGUGCUUGCAUAGAAUUAAGUUA,pre-steady-state target cleavage rate,[1]; [4],0.00431 ± 0.003
